The panel holds about 83,000 compounds, 20% with a hit somewhere; the sample as a whole holds those more often.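 48-hour exposure, single concentration, 96-well plates; percent growth endpoint where 0 means no net growth. Active: below 10.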 A number with no mark means an inactive call. Activity calls are given as the source filed them.

Growth data for 13 compounds are collected here from PubChem BioAssay (NCI).

What all share (assay): NCI-60 one-dose screen, 48 h (100 = growth as untreated, 0 = no growth, -100 = all killed)
Holding throughout (details): 10 µM unless noted

Test [1] deals with NCI-H23 lung.
Test [2] relates to NCI-H226 lung.
The subject of test [3] is NCI-H322M lung.
The test system of test [4] is HOP-62 NSCLC.
Test [5] deals with NCI-H460 lung.
The subject of test [6] is HOP-92 NSCLC.
In test [7] the test system is NCI-H522 lung.
Test [8] deals with A549/ATCC NSCLC.
For test [9], the system named is 786-0 renal.
The test system of test [10] is COLO 205 colon.

For the compound `Clc1ccc(CNc2nc(SCCN3CCOCC3)nc3c2cnn3CC(Cl)c2ccc(Br)cc2)cc1` (stereo not given), the growth in test [1] is 49.4%; in [2] it was 62.6%; in test [3], 83.8%; in test [4] it was 58.6%; in test [5], 25.1%; in [6] it was 48%. The growth was 48.5% in [7], 23.4% in test [8], 39.6% in [9] and 5.78% (active) in test [10].

On to `COc1ccc(NC(=O)CSc2nnc(-c3ccc(-c4nc5ccccc5[nH]4)cc3)o2)cc1`, for which the growth was 11.9% in [1]; 20.3% in [2]; 74.3% in test [3]; -15.8% (active) in test [4]; 0.884% (active) in test [5]; 10.8% in [6]. In addition, the growth in [7] is 0.861% (active); in test [8] it was 6.46% (active); in [9], -33.8% (active); in [10], 49.2%.

Turning to `O=C1CCC(N2C(=O)c3cccc(NCCCCCC(=O)N4CCN(c5ccc6nc7c(nc6c5C(F)(F)F)C(=O)c5ncccc5C7=O)CC4)c3C2=O)C(=O)N1` (stereo not given), the growth in test [1] is -49% (active); in test [2], -51.3% (active); in test [3] it was -73.8% (active); in test [4] it was -74.2% (active); in [5], -48.3% (active); in [6] it was -40.2% (active). Moreover, the growth in test [7] is -62% (active); in test [8], -64.3% (active); in test [9], -56.5% (active); in test [10], -75.9% (active).

In the case of `CC(C)CN1C(=O)/C(=C\C(=O)c2cc3ccccc3oc2=O)c2ccccc21`, the growth in [1] is 90.5%; in test [2] it was 83.5%; in test [3], 96.7%; in test [4], 97.9%; in test [5], 103%; in [6], 104%. The growth in test [7] is 31.5%; in test [8], 109%; in test [9], 105%; in [10] it was 26.8%.

Consider `CC(=O)C[n+]1cccc2c3ccccc3ccc21`, for which the growth in test [1] is 85.4%; in [2], 97%; in test [3] it was 89.7%; in [4] it was 109%; in [5], 82.4%; in test [6] it was 85.2%. Moreover, the growth was 82.7% in [7], 56.9% in [8], 94.8% in [9] and 70.5% in test [10].

Take `CC(C)(C)C(=O)c1c2c(c3ccc4c5ccccc5ccc4n13)C(=O)c1ccccc1C2=O`: the growth in test [1] was 73.5%; in test [2], 73.1%; in test [3], 97.5%; in test [4] it was 84.6%; in test [5] it was 55.9%; in [6], 104%. The growth in test [7] was 91.5%; in test [8], 84.9%; in [9], 109%; in [10], 102%.

For the compound `Cc1ccc(C2CC(c3ccc(S(=O)(=O)NCCNc4nc(N(C)C)nc(N5CCOCC5)n4)cc3)=Nc3c(N)nc(N)nc3N2)cc1` (stereo not given), the growth in test [1] is 72%; in test [2], 63.8%; in [3] it was 77.3%; in test [4], 63.9%; in [5], 53.6%; in test [6] it was -9.13% (active). For the same compound, the growth in test [7] is 80.1%; in [8] it was 62.2%; in test [9], 32.8%; in test [10], 72.3%.

For `COc1ccc(NC(=O)N/N=C/c2c[nH]c3ccccc23)cc1`, the growth in test [1] was 40%; in test [2], 34.7%; in [3], 43.2%; in test [4], 44.1%; in test [5], 14.9%; in [6], 69.5%. The growth was -34.7% (active) in test [7], 45.6% in test [8], 44.8% in test [9] and 4.05% (active) in test [10].

On to `Cc1ccc2nc(SCc3ccccc3F)n(-c3ccccc3)c(=O)c2c1`, for which the growth was 93.9% in [1]; 96.7% in test [2]; 97.1% in test [3]; 95% in test [4]; 105% in test [5]; 82.1% in test [6]. The growth in [7] is 87.8%; in [8], 85.8%; in test [9] it was 94.9%; in test [10] it was 116%.

Regarding `COc1cncc(-c2ccc3ncnc(N4CCc5ccc(Cl)cc54)c3c2)c1`, the growth in test [1] was 8.73% (active); in test [2], 31.8%; in test [3] it was -2.19% (active); in test [4] it was 51.3%; in test [5], 51.8%; in test [6] it was -56.9% (active). For the same compound, the growth was 36.6% in [7], 29.9% in [8], -74.2% (active) in test [9] and 38.4% in test [10].

On to `Fc1ccc(Nc2nnc(-c3c[nH]c4ccccc34)o2)cc1`, for which the growth in test [1] was 85.7%; in test [2], 70.2%; in test [3], 94.5%; in test [4], 71%; in test [5], 91.9%; in test [6], 58.2%. Further, the growth in test [7] was 48.7%; in test [8], 77.5%; in [9] it was 94.7%; in test [10], 127%.

With `CN(C)c1nc(NCCNS(=O)(=O)c2ccc(C(=O)/C=C/c3ccc(F)cc3)cc2)nc(N2CCOCC2)n1`, the growth is 50.9% in [1]; 74% in test [2]; 84.4% in test [3]; 76.2% in test [4]; 78.5% in test [5]; 77.8% in test [6]. In addition, the growth in test [7] is 28.7%; in test [8] it was 7.37% (active); in [9], -55.7% (active); in test [10], 35%.

Consider `COc1ccc(-c2cc(-c3cc(OC)c(OC)c(OC)c3)[nH]c(=O)c2C#N)cc1`, for which the growth in [1] is 86%; in test [2], 23.4%; in test [3], 5.73% (active); in [4] it was 12.9%; in test [5], 52.4%; in test [6] it was -33.5% (active). Besides, the growth in test [7] is 50.6%; in test [8] it was 59.3%; in [9], -65.4% (active); in [10], 130%.
